# Source: PubChem
# This is a sample that favours compounds with a hit; in the whole collection about 9.3% have one here.
# SMN2 splice up: qHTS Assay for Enhancers of SMN2 Splice Variant Expression; AID 1458, 2008; Potency, µM (series often up to 46.1 µM), without a hit: at the highest dose activity change, positive = activation, actives largely listed as activators; HEK293 SMN2-luciferase splicing reporter, luminescence, 30-36 h; 2.8% of 210,000 active; note: % of control where 0% means no effect; nearly all actives have a fitted effect of over 55% in size
#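 HEK293 cells carry an SMN2 minigene-luciferase reporter in which exon 7 inclusion puts luciferase in frame. Cells were seeded at 2000 cells/well, attached for 10-12 hours, then exposed to compounds for 30-36 hours at 37C before ONE-Glo luminescence.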
# FLuc counter: qHTS profiling assay for firefly luciferase inhibitor/activator using purifed enzyme and Km concentrations of substrates (counterscreen for miR-21 project) | Luciferin 4-monooxygenase (Photinus pyralis), P08659 | purified FLuc, Km substrates, luminescence inhibition | Potency, µM (doses to about 57.5 µM), inactives show at the highest dose activity change, negative = inhibition, actives largely listed as inhibitors | 6.9% of 360,000 active;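 note: plate controls were vehicle for no effect and reference inhibitor for full effect; nearly all actives have a fitted effect of over 55% in size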
# Target sequence (P08659 whole entry, looked up): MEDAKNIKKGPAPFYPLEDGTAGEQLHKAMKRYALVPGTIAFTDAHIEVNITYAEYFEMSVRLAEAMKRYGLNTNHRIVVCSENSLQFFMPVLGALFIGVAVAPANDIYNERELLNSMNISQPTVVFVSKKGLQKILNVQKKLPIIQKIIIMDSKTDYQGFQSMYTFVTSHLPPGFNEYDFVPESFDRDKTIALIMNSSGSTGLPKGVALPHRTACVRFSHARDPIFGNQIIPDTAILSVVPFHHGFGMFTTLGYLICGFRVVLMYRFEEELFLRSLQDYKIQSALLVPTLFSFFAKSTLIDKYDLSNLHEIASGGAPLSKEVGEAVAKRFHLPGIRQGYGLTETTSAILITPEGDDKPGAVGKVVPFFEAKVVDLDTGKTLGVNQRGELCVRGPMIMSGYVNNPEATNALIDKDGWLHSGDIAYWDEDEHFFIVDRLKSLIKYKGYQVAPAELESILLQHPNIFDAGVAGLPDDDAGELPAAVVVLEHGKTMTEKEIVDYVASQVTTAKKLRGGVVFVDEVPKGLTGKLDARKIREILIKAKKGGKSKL
#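 Purified P. pyralis luciferase, 10 nM final, with Km-level 10 uM D-luciferin and 10 uM ATP in 50 mM Tris acetate pH 7.5, 10 mM Mg acetate, 0.01% Tween-20, 0.05% BSA; 6-point qHTS titration about 60 µM downward; luminescence read.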
# NPC1 promoter act: qHTS Assay for NPC1 Promoter Activators. Huh7 NPC1 promoter luciferase reporter, 24 h. Potency, µM (top dose mostly 9.22 µM), inactives show at the top dose activation, actives largely listed as activators. 2.4% of 320,000 active. AID 485313, 2010; note: % of control where 0% means no effect; nearly all actives have a fitted effect of over 60% in size
#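 Compounds in DMSO were transferred onto Huh7 NPC1-luciferase reporter cells pre-incubated 2 h; after 24 h at 37 °C, Amplite reagent was dispensed and luminescence recorded 10 min later.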
# Rab9 promoter act: qHTS Assay for Rab9 Promoter Activators. Potency, µM (highest dose often 9.22 µM), without a hit: at the top dose activation, negative = inhibition, actives largely listed as activators. 2.8% of 320,000 active. Huh7 Rab9 promoter-luciferase reporter, luminescence, 24 h; note: % of control where 0% means no effect; nearly all actives have a fitted effect of over 60% in size
#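 Cell-based reporter: Huh7 stable for Rab9 promoter-driven luciferase, plated in reduced-serum medium with 10% FBS at 1500 cells/well, compound-treated 24 h at 37 °C, luminescence read after 10 min reagent.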
# ELG1 genotox: qHTS screen for small molecules that induce genotoxicity in human embryonic kidney (HEK293T) cells expressing luciferase-tagged ELG1 | HEK293T ELG1-luciferase reporter, luminescence, 16 h | Potency, µM (highest dose often 46 µM), inactives show at the top dose activity change, positive = activation, usual class: activators | 1.3% of 330,000 active; note: % of control where 0% means no effect; nearly all actives have a fitted effect of over 60% in size
#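 Screening used a luciferase reporter fused to human ELG1 in HEK293T cells. Luminescence was read on a CCD plate imager after 16 hr exposure and 30 min ONE-Glo incubation.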
# ELG1 repair inh: qHTS screen for small molecules that inhibit ELG1-dependent DNA repair in human embryonic kidney (HEK293T) cells expressing luciferase-tagged ELG1. HEK293T ELG1-luciferase reporter, luminescence, 16 h; DNA damage induced by 5-fluorouridine. Potency, µM (highest dose often 46.1 µM), for the others: at the highest dose activity change, negative = inhibition, most hits filed as inhibitors. 2.3% of 330,000 active; note: % is set by controls: 0 for no effect and ±100 for the full control effect; nearly all actives have a fitted effect of over 55% in size
#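 Step one: seed 2,000 cells per well. Step two: pin-transfer compound or DMSO alongside 5-fluorouridine. Step three: incubate 16 hr, 37 °C, 5% CO2. Step four: add ONE-Glo, wait 30 min, read luminescence.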
# Numbers without * were called inactive; ? = inconclusive; . = no result given; [ ] = dose if it differs, or a comment. Calls come from the whole dose curve; as a rule, active = well fitted curve in the direction sought with a large enough effect; inconclusive = small, poorly fitted or top-dose-only effect, or another doubt; inactive = no such curve, though single readings can be large; an effect the other way counts as inactive or inconclusive. Potency is the fitted concentration of half-maximal effect.
SMILES,SMN2 splice up,FLuc counter,NPC1 promoter act,Rab9 promoter act,ELG1 genotox,ELG1 repair inh
O=C(CSc1nccn1-c1ncc(C(F)(F)F)cc1Cl)c1ccc(Cl)cc1,6.8%,?,3.98µM*,3.55µM*,33.5%,?
CCOc1ccc(NC(=O)c2ccc(F)c(S(=O)(=O)N3CCN(c4ccccn4)CC3)c2)cc1,-53.0%,-12.4%,-9.4%,-14.7%,-0.5%,9.2µM*
Cc1ccc(N=Nc2c(O)c3ccccc3[nH]c2=O)c(S(=O)(=O)N(C)C)c1,-2.4%[9.22 µM],1.35µM*,7.0%,23.0%,?,0.0%
Cc1ccc(NC(=O)CSc2nc(=O)n(CCN3CCOCC3)c3c2CCC3)c(C)c1,.,-3.4%,.,.,.,.
CN1CCN(c2ccc(NC(=O)COc3ccccc3)cc2Cl)CC1,.,21.3µM*,4.47µM*,3.98µM*,?,?
COc1ccc(-c2nc(CN3CCN(C(=O)c4ccco4)CC3)c(C)o2)c(OC)c1C,.,-2.8%,-0.8%,-3.2%,-7.7%,11.6µM*
Cc1cccnc1NC(=O)c1ccc2c(c1)OCCO2,.,13.5µM*,1.1%,?,16.4µM*,?
c1ccc2c(Nc3nnc(-c4ccncc4)s3)cccc2c1,?,5.36µM*,?,?,17.8%,?
CCOC(=O)c1c(C)[nH]c(C)c1C(=O)CSc1nc2ccccc2c(=O)n1-c1ccccc1C,-11.1%,?,-3.1%,-6.3%,-6.5%,23.1µM*
COc1ccc(-n2cccc2C=O)cc1,-25.4%,3.4%,1.0%,0.9%,3.4%,0.0%
Cc1ncc(CO)c2c1Oc1nc(-c3ccccc3F)nc(SCC(=O)N(C)c3ccccc3)c1C2,.,1.6%,-2.2%,0.1%,-8.3%,2.91µM*
CCOC(=O)[C@@H]1[C@H]2COc3cc(OC)ccc3[C@@H]2N2C(=O)N(c3ccc(C(F)(F)F)cc3)C(=O)[C@]12C,.,2.0%,-0.6%,-12.3%,-2.2%,0.3%
Cc1ccc(NC(=O)CO/N=C/c2ccc(N(C)C)cc2)cc1,-17.4%,15.1µM*,8.1%,0.2%,6.1%,11.8%
CCCCC(=O)Nc1nnc(-c2ccc(OC)cc2)s1,?,?,27.0%,27.5%,5.6%,?
Fc1ccccc1CSc1nnc(-c2ccccc2)o1,35.5µM*,4.78µM*,2.51µM*,3.16µM*,8.2µM*,?
O=C(Nc1nc2cc3c(cc2s1)OCCO3)c1cccs1,.,0.213µM*,?,0.112µM*,0.411µM*,?
CC(C)(C)c1ccc(/C=C/C(=O)Nc2ccncc2)cc1,-12.6%,4.78µM*,0.0%,0.9%,15.5%,?
COc1ccc(O[C@H]2C=C[C@@H](c3ccccc3)O[C@@H]2COC(=O)CCC(C)=NO[C@@H]2O[C@H](COC(C)=O)[C@@H](OC(C)=O)[C@H](OC(C)=O)[C@H]2OC(C)=O)cc1,-8.8%,-1.0%,-2.3%,1.1%,-0.4%,?
COc1ccc(-c2nnc(SCC(=O)NC3CCCCC3)nc2-c2ccc(OC)cc2)cc1,.,3.8%,.,.,.,.
CS(=O)(=O)N1CCN(c2ccc(NC(=O)c3ccccc3)cc2)CC1,10µM*,?,3.55µM*,1.78µM*,?,?
CCC(C)c1ccc(NC(=O)COC(=O)CCNC(=O)c2ccco2)cc1 (configuration not stated),.,.,-3.1%,-3.1%,3.3%,?
Cc1ccc(C(=O)NC2CCc3ccccc3C2=O)cc1 (configuration not stated),12.6µM*,12µM*,2.51µM*,2.24µM*,5.4%,?
N#Cc1ccccc1NC(=O)C(=O)NCCCN1CCCC1=O,.,0.9%,-0.3%,0.8%,-4.1%,?
COc1ccccc1-n1cnc2cc(C(=O)N3CCOCC3)ccc21,.,-4.6%,8.5%,11.1%,8.5%,?
CCN(CC)C(=O)c1sc(NC(=O)c2ccc(Br)o2)c(C(=O)OC)c1C,-17.3%,-13.3%,-0.1%,-8.1%,-1.7%,-17.3%
SMILES,SMN2 splice up,FLuc counter,NPC1 promoter act,Rab9 promoter act,ELG1 genotox,ELG1 repair inh
COc1ccc(NC(=O)c2ccc([N+](=O)[O-])o2)cc1,.,?,22.8%,25.2%,?,?
Cc1cccc(Nc2nc(Cl)ncc2F)c1C,.,4.7%,0.7%,0.3%,-1.0%,?
O=C1c2ccccc2C(=O)N1CCOc1ccccc1Cl,.,-0.6%,-1.7%,-1.1%,0.2%,3.2%
COC(=O)N1C(c2ccccc2)=Cc2ccccc2C1CC(C)=O (configuration not stated),16.3%[9.22 µM],.,.,.,.,.
Cc1ccc(C(=O)Nc2ccc3c(c2)OCCO3)c(C)c1,.,0.301µM*,0.0891µM*,0.0891µM*,?,?
Cc1ccc(S(N)(=O)=O)cc1NC(=O)/C=C/c1cccs1,-10.5%,-11.6%,-4.3%,-0.7%,-0.3%,2.9%
COc1ccc(CCNC(=O)CCCn2c(=O)c3cccn3c3ccccc32)cc1OC,.,-1.3%,.,.,.,.
O=C(Nc1ccccc1Cl)N1CCCN(c2nc(-c3ccccc3)ns2)CC1,.,2.3%,-4.7%,-15.2%,-5.8%,?
CC(=O)c1cccc(NC(=O)c2csc3c2CCCCC3)c1,19.9%,13.5µM*,15.6%,20.5%,1.4%,-15.7%
O=S(=O)(O)c1cccc2c(N=Nc3ccc(O)c4ncccc34)cccc12,.,15.1µM*,-1.6%,-1.8%,-3.3%,-11.0%
O=C(Nc1ccc2oc(=O)ccc2c1)c1ccc(-c2cccc([N+](=O)[O-])c2)o1,.,-3.3%,0.1%,1.1%,2.5%,?
CCOC(=O)c1c(NC(=O)CN2CCOCC2)sc2c1CC(C)(C)OC2,-2.5%,-0.1%,9.1%,-1.4%,-7.8%,8.2µM*
Cc1ccccc1OCC(=O)Nc1ccc2nc(SCC(=O)N(C)c3ccccc3)sc2c1,.,-9.0%,.,.,.,.
Cc1oc2c(c1C(=O)NCc1cccnc1)C(=O)c1ccccc1C2=O,.,2.3%,-36.8%,-41.3%,-19.0%,1.64µM*
Cc1cccc(NC(=S)NNC(=O)c2csc3c2CCC(C)C3)c1 (configuration not stated),18.5%,12µM*,15.7%,?,24.9%,?
Cc1c(Cl)cccc1Nc1ccccc1C(=O)O,-2.4%,16.9µM*,-4.6%,-1.5%,-2.2%,-22.1%
